Laboratory results as given in PubChem BioAssay AID1159580 (chemical genetic matrix, 2015).
“And” between values parts separate entries of the source, which are not always exact repeats. Equal entries are not always repeated. Hit rate of the full screen: of about 5,500 compounds, about 2,000 (36%) were called active. Roughly 18% stayed inconclusive and do not appear here. Rule as the data show it: active = normalized growth mostly below about 0.91 (no sharp cut-off); inconclusive = no clear call, values can overlap the other calls; inactive = mostly above about 0.92. The list shows a part of the results.

Experiment: chemical genetic growth profiling, strain panel (AID 1159580);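 also: tested at 20 µM; growth read once vehicle control cultures reached saturation at 30 °C; 1 = growth at the plate median or of vehicle wells; lower values mean less growth of the strain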
Conditions: S. cerevisiae deletion strains, growth OD

Measured: normalized growth

C[C@]12CCC3C(CC[C@H]4CC(=O)CC[C@]34C)C1CCC2=O (some centres not stated)
inactive: locus YAL026C, strain drs2, stronger effect = lower value 0.949 | locus YAL030W, strain snc1, stronger effect = lower value 0.938 | locus YBL061C, strain skt5, stronger effect = lower value 0.987 | locus YBR023C, strain chs3, stronger effect = lower value 0.942 | locus YBR171W, strain sec66, stronger effect = lower value 1 | locus YBR229C, strain ROT2, stronger effect = lower value 0.964 | locus YBR231C, strain swc5, stronger effect = lower value 0.999 | locus YBR279W, strain paf1, stronger effect = lower value 0.983 | locus YCL016C, strain dcc1, stronger effect = lower value 0.94 | locus YCL029C, strain bik1, stronger effect = lower value 0.948 | locus YCL069W, strain vba3, stronger effect = lower value 0.979 | locus YCR088W, strain abp1, stronger effect = lower value 1.03 | locus YDL005C, strain med2, stronger effect = lower value 1.03 | locus YDL040C, strain nat1, stronger effect = lower value 1.03 | locus YDL074C, strain BRE1, stronger effect = lower value 0.795 | locus YDL101C, strain DUN1, stronger effect = lower value 0.978 | locus YDL185W, strain tfp1, stronger effect = lower value 0.932 | locus YDR001C, strain nth1, stronger effect = lower value 1.03 | locus YDR069C, strain doa4, stronger effect = lower value 0.942 | locus YDR101C, strain arx1, stronger effect = lower value 0.947 | locus YDR150W, strain NUM1, stronger effect = lower value 1.01 | locus YDR297W, strain sur2, stronger effect = lower value 0.939 | locus YDR334W, strain swr1, stronger effect = lower value 1.05 | locus YDR335W, strain msn5, stronger effect = lower value 0.932 | locus YEL037C, strain rad23, stronger effect = lower value 1.01 | locus YEL061C, strain CIN8 (second series), stronger effect = lower value 1.01 | locus YEL061C, strain CIN8, stronger effect = lower value 0.994 | locus YER015W, strain faa2, stronger effect = lower value 0.985 | locus YER016W, strain bim1, stronger effect = lower value 0.998 | locus YER110C, stronger effect = lower value 0.958 | locus YER111C, strain swi4, stronger effect = lower value 0.998 | locus YER155C, strain BEM2, stronger effect = lower value 1.04 | locus YER167W, strain BCK2, stronger effect = lower value 0.966 | locus YFR010W, strain ubp6, stronger effect = lower value 0.973 | locus YGL078C, strain dbp3, stronger effect = lower value 0.943 | locus YGL086W, strain mad1, stronger effect = lower value 0.971 | locus YGL167C, strain pmr1, stronger effect = lower value 1.02 | locus YGL227W, strain vid30, stronger effect = lower value 1.08 | locus YGL248W, strain PDE1, stronger effect = lower value 0.912 | locus YGL253W, strain hxk2, stronger effect = lower value 0.92 | locus YHR013C, strain ard1, stronger effect = lower value 0.978 | locus YHR027C, strain rpn1, stronger effect = lower value 0.985 | locus YHR030C, strain SLT2, stronger effect = lower value 0.974 and 0.898 | locus YHR079C, strain IRE1 (second series), stronger effect = lower value 0.991 | locus YHR079C, strain IRE1, stronger effect = lower value 0.901 | locus YHR094C, strain hxt1, stronger effect = lower value 0.997 | locus YHR129C, strain ARP1, stronger effect = lower value 0.96 | locus YHR200W, strain rpn10, stronger effect = lower value 0.928 | locus YIL073C, strain SPO22, stronger effect = lower value 0.782 | locus YIL125W, strain kgd1, stronger effect = lower value 0.989 | locus YIR030C, strain dcg1, stronger effect = lower value 0.976 | locus YJL092W, strain hpr5, stronger effect = lower value 0.978 | locus YJL115W, strain asf1, stronger effect = lower value 1.01 | locus YJL134W, strain LCB3, stronger effect = lower value 1.01 | locus YJL154C, strain vps35, stronger effect = lower value 1.03 | locus YJL168C, strain set2, stronger effect = lower value 1 | locus YJL187C, strain SWE1 (second series), stronger effect = lower value 0.92 | locus YJR043C, strain POL32, stronger effect = lower value 0.883 | locus YJR066W, strain TOR1, stronger effect = lower value 0.881 | locus YKL009W, strain mrt4, stronger effect = lower value 0.906 | locus YKL068W, stronger effect = lower value 0.989 | locus YKL085W, strain MDH1 (second series), stronger effect = lower value 0.97 | locus YKL085W, strain MDH1, stronger effect = lower value 0.97 | locus YKL160W, strain elf1, stronger effect = lower value 0.95 | locus YKL190W, strain CNB1, stronger effect = lower value 0.98 | locus YKR026C, strain gcn3, stronger effect = lower value 1.02 | locus YKR091W, strain srl3, stronger effect = lower value 1.03 | locus YLL001W, strain dnm1, stronger effect = lower value 0.942 | locus YLL041C, strain sdh2, stronger effect = lower value 1.01 | locus YLR058C, strain SHM2, stronger effect = lower value 0.958 | locus YLR102C, strain apc9, stronger effect = lower value 0.992 | locus YLR113W, strain HOG1, stronger effect = lower value 0.923 | locus YLR258W, strain gsy2, stronger effect = lower value 0.92 | locus YLR268W, strain sec22, stronger effect = lower value 0.927 | locus YLR330W, strain CHS5, stronger effect = lower value 0.95 | locus YLR342W, strain FKS1, stronger effect = lower value 0.912 | locus YLR357W, strain rsc2, stronger effect = lower value 1.08 | locus YLR370C, strain arc18, stronger effect = lower value 0.972 | locus YLR371W, strain rom2, stronger effect = lower value 0.956 | locus YLR384C, strain iki3, stronger effect = lower value 1.04 | locus YML016C, strain PPZ1, stronger effect = lower value 0.988 | locus YML124C, strain tub3, stronger effect = lower value 0.996 | locus YMR078C, strain ctf18, stronger effect = lower value 0.966 | locus YMR125W, strain sto1, stronger effect = lower value 1.02 | locus YMR129W, stronger effect = lower value 0.929 | locus YMR231W, strain pep5, stronger effect = lower value 0.99 | locus YMR307W, strain GAS1, stronger effect = lower value 0.771 | locus YNL067W, strain RPL9B, stronger effect = lower value 0.985 | locus YNL183C, strain NPR1, stronger effect = lower value 0.876 | locus YNL209W, strain ssb2, stronger effect = lower value 0.991 | locus YNL233W, strain BNI4, stronger effect = lower value 0.902 | locus YNL248C, strain rpa49, stronger effect = lower value 0.908 | locus YNL322C, strain KRE1 (second series), stronger effect = lower value 0.977 | locus YNL322C, strain KRE1, stronger effect = lower value 0.99 | locus YNR049C, strain mso1, stronger effect = lower value 1.02 | locus YOL012C, strain htz1 1.71 | locus YOL147C, strain pex11, stronger effect = lower value 0.975 | locus YOR061W, strain CKA2, stronger effect = lower value 0.923 | locus YOR069W, strain VPS5, stronger effect = lower value 1 | locus YOR070C, strain gyp1, stronger effect = lower value 0.946 | locus YOR080W, strain dia2, stronger effect = lower value 1.02 | locus YOR083W, strain WHI5, stronger effect = lower value 0.904 | locus YOR136W, strain idh2, stronger effect = lower value 0.994 | locus YOR144C, strain elg1, stronger effect = lower value 0.954 | locus YOR231W, strain MKK1, stronger effect = lower value 0.901 | locus YOR265W, strain rbl2, stronger effect = lower value 0.997 | locus YOR290C, strain snf2, stronger effect = lower value 0.932 | locus YOR316C, strain cot1, stronger effect = lower value 0.981 | locus YPL106C, strain sse1, stronger effect = lower value 1.14 | locus YPL240C, strain hsp82, stronger effect = lower value 0.936 | locus YPL256C, strain CLN2, stronger effect = lower value 0.887 | locus YPR119W, strain clb2, stronger effect = lower value 1.01 | locus YPR141C, strain kar3, stronger effect = lower value 1 | locus YPR167C, strain met16, stronger effect = lower value 0.921 | strain wtn01, stronger effect = lower value 0.944
0.743 (active) and 0.898 (inactive): locus YJL095W, strain BCK1, stronger effect = lower value
active: locus YAL021C, strain ccr4, stronger effect = lower value 0.737 | locus YBR009C, strain hhf1, stronger effect = lower value 0.79 | locus YBR021W, strain FUR4, stronger effect = lower value 0.781 | locus YCL011C, strain gbp2, stronger effect = lower value 0.86 | locus YDL035C, strain GPR1, stronger effect = lower value 0.787 | locus YDL192W, strain arf1, stronger effect = lower value 0.866 | locus YDR137W, strain rgp1, stronger effect = lower value 0.549 | locus YDR159W, strain sac3, stronger effect = lower value 0.799 | locus YDR162C, strain NBP2, stronger effect = lower value 0.408 | locus YDR195W, strain ref2 1.28 [resistant] | locus YDR318W, strain mcm21, stronger effect = lower value 0.895 | locus YDR388W, stronger effect = lower value 0.86 | locus YDR392W, strain spt3, stronger effect = lower value 0.495 | locus YDR502C, strain sam2, stronger effect = lower value 0.835 | locus YEL003W, strain gim4, stronger effect = lower value 0.774 | locus YER155C, strain BEM2 (second series), stronger effect = lower value 0.753 | locus YGL173C, strain kem1, stronger effect = lower value 0.821 | locus YGL240W, strain doc1, stronger effect = lower value 0.768 | locus YGR135W, strain pre9, stronger effect = lower value 0.856 | locus YGR252W, strain gcn5, stronger effect = lower value 0.692 | locus YHR142W, strain chs7, stronger effect = lower value 0.803 | locus YIL066C, strain RNR3, stronger effect = lower value 0.795 | locus YJL095W, strain BCK1 (second series), stronger effect = lower value 0.632 | locus YJL129C, strain trk1, stronger effect = lower value 0.851 | locus YJL164C, strain tpk1, stronger effect = lower value 0.847 | locus YJL166W, strain qcr8, stronger effect = lower value 0.815 | locus YJL187C, strain SWE1, stronger effect = lower value 0.923 | locus YKR001C, strain vps1, stronger effect = lower value 0.86 | locus YLL026W, stronger effect = lower value 0.928 | locus YLR027C, strain aat2, stronger effect = lower value 0.875 | locus YLR039C, strain RIC1, stronger effect = lower value 0.504 | locus YLR221C, strain rsa3, stronger effect = lower value 0.796 | locus YLR262C, strain YPT6 (second series), stronger effect = lower value 0.471 | locus YLR262C, strain YPT6, stronger effect = lower value 0.487 | locus YLR320W, strain mms22, stronger effect = lower value 0.595 | locus YLR342W, strain FKS1 (second series), stronger effect = lower value 0.718 | locus YLR418C, strain cdc73, stronger effect = lower value 0.701 | locus YML032C, strain rad52, stronger effect = lower value 0.82 | locus YML120C, strain ndi1, stronger effect = lower value 0.853 | locus YMR058W, strain fet3, stronger effect = lower value 0.872 | locus YMR205C, strain PFK2, stronger effect = lower value 0.726 | locus YMR223W, strain ubp8, stronger effect = lower value 0.864 | locus YNL071W, strain lat1, stronger effect = lower value 0.563 | locus YNL250W, strain rad50, stronger effect = lower value 0.894 | locus YNL271C, strain bni1, stronger effect = lower value 0.893 | locus YNL298W, strain CLA4, stronger effect = lower value 0.821 | locus YNL307C, strain MCK1, stronger effect = lower value 0.723 | locus YNR052C, strain pop2, stronger effect = lower value 0.648 | locus YOL006C, strain TOP1, stronger effect = lower value 0.529 | locus YOR001W, strain rrp6, stronger effect = lower value 0.833 | locus YOR106W, strain vam3, stronger effect = lower value 0.766 | locus YOR184W, strain ser1, stronger effect = lower value 0.658 | locus YOR270C, strain vph1, stronger effect = lower value 0.634 | locus YPL051W, strain arl3, stronger effect = lower value 0.865 | locus YPL078C, strain atp4, stronger effect = lower value 0.886 | locus YPR163C, strain tif3, stronger effect = lower value 0.884
